Measurements from PubChem BioAssay AID1159580 (chemical genetic matrix, 2015).
Several values for one entry are separate records, joined by “and”; a condition that tells them apart may be missing. Identical values can stand only once. Among all 5,500 compounds or so, about 2,000 (36%) were called active. Inconclusive results (about 18%) are left out. Cut-off read from the data, not from the text of the source: active = normalized growth mostly below about 0.91 (no sharp cut-off); inconclusive = no clear call, values can overlap the other calls; inactive = mostly above about 0.92. The list shows a part of the results.

Test: chemical genetic growth profiling, strain panel (AID 1159580);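 note: tested at 20 µM; growth read once vehicle control cultures reached saturation at 30 °C; 1 = growth at the plate median or of vehicle wells; lower values mean less growth of the strain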
Settings: S. cerevisiae deletion strains, growth OD

Measured: normalized growth

CCC1(CC)C(=O)C=CNC1=O
inactive: locus YAL021C, strain ccr4, stronger effect = lower value 0.998 | locus YAL026C, strain drs2, stronger effect = lower value 0.996 | locus YAL030W, strain snc1, stronger effect = lower value 1 | locus YBL061C, strain skt5, stronger effect = lower value 1.01 | locus YBR009C, strain hhf1, stronger effect = lower value 1.02 | locus YBR021W, strain FUR4, stronger effect = lower value 1.02 | locus YBR023C, strain chs3, stronger effect = lower value 0.994 | locus YBR171W, strain sec66, stronger effect = lower value 0.985 | locus YBR229C, strain ROT2, stronger effect = lower value 1.01 | locus YBR231C, strain swc5, stronger effect = lower value 0.997 | locus YBR279W, strain paf1, stronger effect = lower value 1 | locus YCL011C, strain gbp2, stronger effect = lower value 0.992 | locus YCL016C, strain dcc1, stronger effect = lower value 0.998 | locus YCL029C, strain bik1, stronger effect = lower value 1.01 | locus YCL061C, strain MRC1, stronger effect = lower value 0.999 | locus YCL069W, strain vba3, stronger effect = lower value 0.993 | locus YCR088W, strain abp1, stronger effect = lower value 0.986 | locus YDL005C, strain med2, stronger effect = lower value 0.999 | locus YDL035C, strain GPR1, stronger effect = lower value 1.02 | locus YDL040C, strain nat1, stronger effect = lower value 0.999 | locus YDL074C, strain BRE1, stronger effect = lower value 0.977 | locus YDL101C, strain DUN1, stronger effect = lower value 1 | locus YDL134C, strain PPH21, stronger effect = lower value 1.03 | locus YDL185W, strain tfp1, stronger effect = lower value 1.02 | locus YDL192W, strain arf1, stronger effect = lower value 1.01 | locus YDR001C, strain nth1, stronger effect = lower value 0.997 | locus YDR069C, strain doa4, stronger effect = lower value 1.02 | locus YDR101C, strain arx1, stronger effect = lower value 0.988 | locus YDR137W, strain rgp1, stronger effect = lower value 1.03 | locus YDR159W, strain sac3, stronger effect = lower value 1.02 | locus YDR162C, strain NBP2, stronger effect = lower value 1.02 | locus YDR195W, strain ref2 0.985 | locus YDR297W, strain sur2, stronger effect = lower value 0.995 | locus YDR318W, strain mcm21, stronger effect = lower value 1.01 | locus YDR334W, strain swr1, stronger effect = lower value 0.959 | locus YDR335W, strain msn5, stronger effect = lower value 0.997 | locus YDR388W, stronger effect = lower value 1.01 | locus YDR392W, strain spt3, stronger effect = lower value 0.945 | locus YDR502C, strain sam2, stronger effect = lower value 0.995 | locus YEL003W, strain gim4, stronger effect = lower value 0.994 | locus YEL037C, strain rad23, stronger effect = lower value 0.991 | locus YEL061C, strain CIN8 (second series), stronger effect = lower value 0.992 | locus YEL061C, strain CIN8, stronger effect = lower value 1 | locus YER015W, strain faa2, stronger effect = lower value 1 | locus YER016W, strain bim1, stronger effect = lower value 0.999 | locus YER110C, stronger effect = lower value 1.03 | locus YER111C, strain swi4, stronger effect = lower value 1.01 | locus YER155C, strain BEM2 (second series), stronger effect = lower value 0.992 | locus YER155C, strain BEM2, stronger effect = lower value 1 | locus YER167W, strain BCK2, stronger effect = lower value 1.02 | locus YFR010W, strain ubp6, stronger effect = lower value 0.985 | locus YGL078C, strain dbp3, stronger effect = lower value 1.02 | locus YGL086W, strain mad1, stronger effect = lower value 0.99 | locus YGL167C, strain pmr1, stronger effect = lower value 1 | locus YGL173C, strain kem1, stronger effect = lower value 1.01 | locus YGL227W, strain vid30, stronger effect = lower value 1 | locus YGL240W, strain doc1, stronger effect = lower value 1.02 | locus YGL248W, strain PDE1, stronger effect = lower value 0.987 | locus YGL253W, strain hxk2, stronger effect = lower value 0.985 | locus YGR078C, strain PAC10, stronger effect = lower value 0.97 | locus YGR135W, strain pre9, stronger effect = lower value 1.05 | locus YGR252W, strain gcn5, stronger effect = lower value 0.996 | locus YHR013C, strain ard1, stronger effect = lower value 1.03 | locus YHR027C, strain rpn1, stronger effect = lower value 0.982 | locus YHR030C, strain SLT2, stronger effect = lower value 1.01 and 1 | locus YHR079C, strain IRE1 (second series), stronger effect = lower value 1.01 | locus YHR079C, strain IRE1, stronger effect = lower value 1.01 | locus YHR094C, strain hxt1, stronger effect = lower value 1.02 | locus YHR129C, strain ARP1, stronger effect = lower value 1.01 | locus YHR142W, strain chs7, stronger effect = lower value 0.964 | locus YHR200W, strain rpn10, stronger effect = lower value 1.01 | locus YIL066C, strain RNR3, stronger effect = lower value 0.996 | locus YIL073C, strain SPO22, stronger effect = lower value 1.07 | locus YIL125W, strain kgd1, stronger effect = lower value 0.999 | locus YIR030C, strain dcg1, stronger effect = lower value 1.01 | locus YJL092W, strain hpr5, stronger effect = lower value 0.992 | locus YJL095W, strain BCK1 (second series), stronger effect = lower value 0.996 | locus YJL095W, strain BCK1, stronger effect = lower value 0.976 and 1.01 | locus YJL115W, strain asf1, stronger effect = lower value 0.973 | locus YJL129C, strain trk1, stronger effect = lower value 0.993 | locus YJL134W, strain LCB3, stronger effect = lower value 1 | locus YJL154C, strain vps35, stronger effect = lower value 0.983 | locus YJL164C, strain tpk1, stronger effect = lower value 1.01 | locus YJL166W, strain qcr8, stronger effect = lower value 1 | locus YJL168C, strain set2, stronger effect = lower value 1 | locus YJL187C, strain SWE1 (second series), stronger effect = lower value 0.982 | locus YJL187C, strain SWE1, stronger effect = lower value 1.01 | locus YJR043C, strain POL32, stronger effect = lower value 0.994
